Several values for one entry are separate records, joined by “and”; a condition that tells them apart may be missing. Equal values may be shown once. Inconclusive results are not listed. Entries that show only a call come without a potency. Activity calls are given as the source filed them. Unless noted, calls follow the shape of the dose curve; as a rule, active = well fitted curve in the direction sought with a large enough effect; inconclusive = small, poorly fitted or top-dose-only effect, or another doubt; inactive = no such curve, though single readings can be large; an effect the other way counts as inactive or inconclusive.
Experiments:
[1] = target: Calcium and integrin-binding protein 1 (Homo sapiens) (UniProt Q99828); assay: Primary qHTS for Identification of Calcium Integrin Binding Protein 1 (CIB1) Competitor (AID 1508620);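 also: GST tagged CIB1 binding a fluorescein labelled alphaIIb integrin peptide tracer; top concentration of the series differs between compounds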
Calcium and integrin-binding protein 1 (Homo sapiens), sequence (Q99828 whole entry, looked up): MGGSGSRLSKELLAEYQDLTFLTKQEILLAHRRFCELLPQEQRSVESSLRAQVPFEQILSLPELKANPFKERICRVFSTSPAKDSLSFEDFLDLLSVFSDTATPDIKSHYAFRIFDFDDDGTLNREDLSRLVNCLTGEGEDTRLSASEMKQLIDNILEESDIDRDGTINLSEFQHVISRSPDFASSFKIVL
Summary of the method: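 CIB1-GST (1 uM final) and compound incubated 15 min at room temperature before adding FITC-alphaIIb peptide tracer (100 nM final). Competition for binding read by fluorescence polarization (ex 480, em 540) after another 15 min at room temperature.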

[2] = Primary qHTS for small molecule stabilizers of the endoplasmic reticulum resident proteome: Secreted ER Calcium Modulated Protein (SERCaMP) assay (AID 1508630); also: potency is read from the fitted curve at half-maximal effect
Summary of the method: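 The SH-SY5Y reporter protocol was run at 3 concentrations up to 38.3 uM (primary) or 11 concentrations (follow-up): 16 h compound, 100 nM thapsigargin for 4 h, then extracellular luciferase luminescence.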

[3] = Primary qHTS for inhibitors of nuclear receptor binding SET domain protein 2 (NSD2) in an isogenic RCH-ACV NSD2 p.E1099K mutant (9B) (AID 1645876); also: nearly all actives have a fitted effect of over 70% in size; also: potency is read from the fitted curve at half-maximal effect
[4] = Primary qHTS for inhibitors of nuclear receptor binding SET domain protein 2 (NSD2) in an RCH-ACV wild type WT cells (2C) (AID 1645877); also: nearly all actives have a fitted effect of over 70% in size; also: potency is read from the fitted curve at half-maximal effect
[5] = target: Cytochrome P450 2D6 (Homo sapiens) (UniProt P10635); assay: Cytochrome P450 family 2 subfamily D member 6 (CYP2D6) small molecule antagonists: luciferase biochemical (cell-free) qHTS assay (AID 1645840; active = well fitted curve in the direction sought with a large enough effect in the repeat runs; an effect the other way counts as inactive or inconclusive; also: nearly all actives have a fitted effect of over 55% in size; also: potency is read from the fitted curve at half-maximal effect)
Cytochrome P450 2D6 (Homo sapiens), sequence (P10635 whole entry, looked up): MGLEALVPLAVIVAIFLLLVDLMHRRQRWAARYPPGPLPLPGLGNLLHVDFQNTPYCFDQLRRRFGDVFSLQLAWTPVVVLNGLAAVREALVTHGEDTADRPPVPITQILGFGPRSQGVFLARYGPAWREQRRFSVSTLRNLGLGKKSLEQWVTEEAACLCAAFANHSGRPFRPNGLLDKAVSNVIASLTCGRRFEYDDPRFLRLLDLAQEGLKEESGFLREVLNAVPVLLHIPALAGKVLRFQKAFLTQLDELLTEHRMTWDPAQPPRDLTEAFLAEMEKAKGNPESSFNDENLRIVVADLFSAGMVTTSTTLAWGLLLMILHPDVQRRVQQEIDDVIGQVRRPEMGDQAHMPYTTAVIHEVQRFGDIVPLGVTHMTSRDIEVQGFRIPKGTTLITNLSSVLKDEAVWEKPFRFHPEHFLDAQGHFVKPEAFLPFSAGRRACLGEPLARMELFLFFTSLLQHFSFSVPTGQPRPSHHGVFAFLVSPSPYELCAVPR
Summary of the method: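 P450-Glo CYP2D6 system: proluciferin substrate converted by enzyme to luciferin, read by luminescence proportional to activity. Enzyme-substrate mix with compound 10 min at room temperature, then NADPH regeneration 1 h before detection reagent.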

[6] = target: Cytochrome P450 2C9 (Homo sapiens) (UniProt P11712); assay: Cytochrome P450 family 2 subfamily C member 9 (CYP2C9) small molecule antagonists: luciferase biochemical (cell-free) qHTS assay (AID 1645842; active = well fitted curve in the direction sought with a large enough effect in the repeat runs; an effect the other way counts as inactive or inconclusive; also: nearly all actives have a fitted effect of over 55% in size; also: potency is read from the fitted curve at half-maximal effect)
Cytochrome P450 2C9 (Homo sapiens), sequence (P11712 whole entry, looked up): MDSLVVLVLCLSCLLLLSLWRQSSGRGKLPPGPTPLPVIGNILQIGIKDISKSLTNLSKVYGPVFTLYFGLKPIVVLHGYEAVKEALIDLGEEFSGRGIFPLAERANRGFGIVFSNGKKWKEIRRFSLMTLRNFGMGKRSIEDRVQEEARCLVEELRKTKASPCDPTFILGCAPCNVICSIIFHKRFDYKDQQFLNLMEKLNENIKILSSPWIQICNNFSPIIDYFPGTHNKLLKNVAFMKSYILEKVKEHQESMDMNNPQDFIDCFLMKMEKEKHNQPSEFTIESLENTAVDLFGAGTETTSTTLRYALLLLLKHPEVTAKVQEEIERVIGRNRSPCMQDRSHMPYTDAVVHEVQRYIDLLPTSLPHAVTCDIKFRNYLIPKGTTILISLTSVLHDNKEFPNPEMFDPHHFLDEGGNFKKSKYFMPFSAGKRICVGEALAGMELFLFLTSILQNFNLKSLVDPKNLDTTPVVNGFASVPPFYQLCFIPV
Summary of the method: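 P450-Glo CYP2C9 system: proluciferin substrate with enzyme in mix containing 0.4% BSA, 10 min at room temperature, then NADPH regeneration solution added and incubated 1 h at 37C. Detection reagent stopped reaction; luminescence read after 20 min as RLU.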

[7] = target: N-terminal Xaa-Pro-Lys N-methyltransferase 1 (Homo sapiens) (UniProt Q9BV86); assay: Confirmatory qHTS for Inhibitors of N-terminal methyltransferase 1 (NTMT1): MTaseGlo Assay (AID 1645874); also: potency is read from the fitted curve at half-maximal effect; nearly all actives have a fitted effect of over 65% in size
N-terminal Xaa-Pro-Lys N-methyltransferase 1 (Homo sapiens), sequence (Q9BV86 whole entry, looked up): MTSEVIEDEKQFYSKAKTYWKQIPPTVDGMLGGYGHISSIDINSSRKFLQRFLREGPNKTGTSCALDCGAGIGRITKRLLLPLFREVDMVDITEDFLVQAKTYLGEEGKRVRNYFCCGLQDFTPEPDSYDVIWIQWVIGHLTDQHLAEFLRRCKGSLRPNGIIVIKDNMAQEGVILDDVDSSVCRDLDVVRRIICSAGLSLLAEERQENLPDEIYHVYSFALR
Summary of the method: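 MTase-Glo luminescence measured SAH formed by 125 nM NTMT1 from 100 uM SAM and 1 uM SPKRIA peptide over 30 min at room temperature, following 15 min compound preincubation. Percent inhibition against no-enzyme and DMSO controls gave 4-parameter Hill fits.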

| Structure (SMILES) | Potency [1] | Potency [2] | Potency [3] | Potency [4] | Potency [5] | Potency [6] | Potency [7] |
| --- | --- | --- | --- | --- | --- | --- | --- |
| CO[C@@H](C(=O)N1Cc2[nH]nc(NC(=O)c3ccc(N4CCN(C)CC4)cc3)c2C1)c1ccccc1 | inactive | inactive | 73.1 nM (active) and 118 nM (active) | 58 nM (active) and 52.5 nM (active) | – | – | – |
| COc1ccc(-n2c(C)c([N+](=O)[O-])c3ccc(O)cc32)cc1 | inactive | inactive | inactive | inactive | – | – | – |
| CC(C)[C@H](CO)Nc1nc(Nc2ccc(C(=O)O)c(Cl)c2)c2ncn(C(C)C)c2n1 | inactive | inactive | inactive | inactive | – | – | – |
| Cc1ccc(C(=O)Nc2cccc(C(F)(F)F)c2)cc1Nc1nc(-c2cccnc2)nc2c1cnn2C | inactive | inactive | inactive | inactive | – | – | – |
| CN1CCN(CCOc2cc(OC3CCOCC3)c3c(Nc4c(Cl)ccc5c4OCO5)ncnc3c2)CC1 | inactive | inactive | 3.25 µM (active) and 2.63 µM (active) | 5.15 µM (active) and 2.95 µM (active) | – | – | – |
| CC(C)(C)COc1ccc(-n2cc(C(=O)O)cn2)cc1C#N | inactive | inactive | inactive | inactive | – | – | – |
| CC#CCn1c(N2CCC[C@@H](N)C2)nc2c1c(=O)n(Cc1nc(C)c3ccccc3n1)c(=O)n2C | inactive | inactive | inactive | inactive | – | – | – |
| NC(CO)(CO)CCc1ccc(Sc2cccc(OCc3ccccc3)c2)cc1Cl | inactive | inactive | 7.42 µM (active) | 7.42 µM (active) | – | – | – |
| O=C(O)c1ccccc1C(=O)Nc1ccc(-c2ccccc2)cc1 | inactive | inactive | inactive | inactive | – | – | – |
| N[C@@]1(C(=O)O)CS(=O)(=O)[C@H]2[C@H](C(=O)O)[C@H]21 | inactive | inactive | inactive | inactive | – | – | – |
| Nc1ncnc2c1nc(Cl)n2[C@@H]1O[C@H](CO)[C@@H](O)[C@@H]1O | inactive | inactive | 18.6 µM (active) | 20.9 µM (active) | – | – | – |
| O=c1cc(CN2CCOCC2)occ1OCCCCCSc1ccnc2cc(C(F)(F)F)ccc12 | inactive | inactive | 18.6 µM (active) and 9.16 µM (active) | 16.6 µM (active) and 18.3 µM (active) | – | – | – |
| CO[C@H]1C(=O)[C@]2(C)[C@@H](OC)C[C@H]3OC[C@@]3(OC(C)=O)[C@H]2[C@H](OC(=O)c2ccccc2)[C@]2(O)C[C@H](OC(=O)[C@H](O)[C@@H](NC(=O)OC(C)(C)C)c3ccccc3)C(C)=C1C2(C)C | inactive | inactive | 0.003 µM (active) | 0.0026 µM (active) | – | – | – |
| CC(C)C(C)C=CC(C)C1CCC2C3=CC=C4CC(O)CCC4(C)C3CCC21C (stereo not given) | inactive | 1.49 µM (active) | inactive | inactive | – | – | – |
| CC(C)n1cnc2c(NCCCCCCNC(=O)OC(C)(C)C)nc(NCCO)nc21 | inactive | inactive | 14.8 µM (active) | 16.6 µM (active) | – | – | – |
| O=C(NOCC(O)CO)c1cc(Br)c(F)c(F)c1Nc1ccc(I)cc1F (stereo not given) | inactive | inactive | – | 20.9 µM (active) | – | – | – |
| COc1ccc(-c2coc3cc(O)cc(O)c3c2=O)cc1 | inactive | – | 18.6 µM (active) | – | – | – | – |
| Cc1cnc(C(=O)O)c[n+]1[O-] | inactive | – | inactive | inactive | inactive | inactive | – |
| NC(=O)c1cccc2[nH]c(-c3ccc([C@H]4CCCN4)cc3F)nc12 | inactive | – | 14.8 µM (active) | 10.5 µM (active) | – | – | – |
| O=C(NCc1ccccc1)c1csc(Nc2ccncn2)n1 | inactive | – | 11.8 µM (active) | 9.34 µM (active) and 16.3 µM (active) | – | – | – |
| NC(=O)c1cnc(-c2ccc(C3(N)CCC3)cc2)c(-c2ccccc2)c1 | – | inactive | 2.95 µM (active) and 459 nM (active) | 11.8 µM (active) and 916 nM (active) | – | – | – |
| CN(C)C1CCN(C(=O)c2ccc(NC(=O)Nc3nc(N4CCOCC4)nc(N4CCOCC4)n3)cc2)CC1 | inactive | – | 25.2 nM (active) and 37.2 nM (active) | 28.2 nM (active) and 37.2 nM (active) | – | – | – |
| Clc1cc(Cl)cc(CNc2ncncc2-c2ccc3c(c2)OCO3)c1 | inactive | inactive | 13.2 µM (active) | 11.8 µM (active) | – | – | – |
| O=C(Nc1ccccc1-c1cn2c(CN3CCNCC3)csc2n1)c1cnc2ccccc2n1 | inactive | – | 20.5 µM (active) and 7.42 µM (active) | 4.09 µM (active) and 6.61 µM (active) | – | – | 33.9 µM (active) |
| COCCOc1nc(-c2ccc(Cl)c(Cl)c2)n(-c2ccc(NC(=O)CCl)cc2)n1 | inactive | – | 1.48 µM (active) | 1.32 µM (active) | 0.756 µM (active) | 4.77 µM (active) | – |

Reference: PubChem BioAssay (NCATS)
